Assay results taken from the supplement of paper PMC10981050.
“And” between values parts separate entries of the source, which are not always exact repeats. Equal values may be shown once. Where a name gives a salt, the structure may show the parent alone.

Legend:
Assay in all cases: cell viability relative to vehicle control; higher = less cytotoxic
Conditions in all cases: 10 µM
K562 = tested on: K562
In short: (§1)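 After removal of identity-inconsistent compounds, the Selleck bioactive, kinase and epigenetic probe libraries were screened on CRISPR-edited mutant clones and isogenic wild-type clones of four leukaemia lines. Plates were 384-well, each well holding 2000 cells in 50 µL medium and receiving a single 10 µM acoustically dispensed dose. CellTiter-Glo luminescence was read 48 h later, after the supernatant was taken off. Genedata Screener was used to express viability as percent of the on-plate vehicle control.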

MARIMO = tested on: MARIMO
In short: as §1

MOLM14 = tested on: MOLM14
In short: as §1

OCI-AML2 = tested on: OCI-AML2
In short: as §1

SMILES | cell viability (K562; SRSF2 genotype: SRSF2 P95H/wt) | cell viability (K562; SRSF2 genotype: SRSF2 wt/wt) [%] | cell viability (MARIMO; SRSF2 genotype: SRSF2 P95H/wt) [%] | cell viability (MARIMO; SRSF2 genotype: SRSF2 wt/wt) [%] | cell viability (MOLM14; SRSF2 genotype: SRSF2 P95H/wt) [%] | cell viability (MOLM14; SRSF2 genotype: SRSF2 wt/wt) [%] | cell viability (OCI-AML2; SRSF2 genotype: P95H/wt) [%] | cell viability (OCI-AML2; SRSF2 genotype: wt/wt) [%]
Cc1cc2c3c([n+](C)c4ccc(F)cc4c3c1)-c1cc(F)ccc1N2C [RHPS 4 methosulfate] | 48.6% and 58.2% | 61.4 | 52.5 | 50.6 | 5.12 | 27.5 | 0.13 | 8.9
COc1c(C)c2c(c(O)c1C/C=C(\C)CCC(=O)O)C(=O)OC2 [Mycophenolic acid] | 49.9% and 48.3% | 43.2 | 42.2 | 41.6 | 10.9 | 3.65 | 13.9 | 13
COC[C@H]1C[C@@H](c2nc(-c3ccc4c(c3)COc3cc5c(ccc6nc([C@@H]7CC[C@H](C)N7C(=O)[C@@H](NC(=O)OC)C(C)C)[nH]c65)cc3-4)c[nH]2)N(C(=O)[C@H](NC(=O)OC)c2ccccc2)C1 [Velpatasvir] | 95.6% and 98.5% | 87.6 | 88.2 | 91.6 | 90.1 | 93.5 | 98 | 93.6
CCCC(CCC)C(=O)O [Valproic acid sodium salt (Sodium valproate)] | 95% and 89.8% | 102 | 84.2 | 91.5 | 93.2 | 93.7 | 89.8 | 95.9
CC(C)C[C@H](NC(=O)[C@H]1O[C@@H]1C(=O)O)C(=O)NCCCCN=C(N)N | 106% and 111% | 114 | 99.6 | 104 | 101 | 104 | 108 | 115
COc1ccc(CCC(=O)N(c2nccc3ccccc23)[C@@H]2CCCNC2)cc1 | 91.8% and 90.5% | 85.2 | 79 | 93.4 | 80.5 | 85.3 | 91 | 91.2
NNc1nncc2ccccc12 [Hydralazine hydrochloride] | 99.2% and 101% | 96.3 | 97.6 | 101 | 98.1 | 99 | 106 | 87
Cc1ccc(-n2[nH]c(C)c(N=Nc3cccc(-c4cccc(C(=O)O)c4)c3O)c2=O)cc1C [Eltrombopag] | 77.1% and 80.1% | 74.4 | 62.2 | 71.6 | 77 | 74.6 | 68.8 | 70.1
COc1ccc(CC2c3cc(OC)c(OC)cc3CC[N+]2(C)CCC(=O)OCCCCCOC(=O)CC[N+]2(C)CCc3cc(OC)c(OC)cc3C2Cc2ccc(OC)c(OC)c2)cc1OC (stereo unspecified) [Atracurium besylate] | 90% and 97.2% | 87.9 | 87.3 | 84.9 | 75 | 97.1 | 115 | 108
O=C(NCC1(c2nc(-c3ccccc3)cs2)CCOCC1)c1cccc(-c2noc(C(F)(F)F)n2)c1 | 82.1% and 90.7% | 86.5 | 86.5 | 85.5 | 87.9 | 97.8 | 75.7 | 79.3
COc1ccc(-n2c(C)c([N+](=O)[O-])c3ccc(O)cc32)cc1 | 97.5% and 95.4% | 94 | 99.2 | 108 | 93.6 | 98.2 | 73.1 | 80.2
Cc1cc(C)c(/C=C2\C(=O)Nc3ccccc32)[nH]1 [Semaxanib (SU5416)] | 102% and 103% | 105 | 88.3 | 97.4 | 20 | 19.8 | 28.1 | 39.9
OCC(O)C(O)CO (stereo unspecified) [Erythritol] | 100% and 105% | 99.9 | 98.4 | 106 | 101 | 101 | 98.2 | 110
Nc1ncnc2c1ncn2[C@@H]1O[C@H](COP(=O)(O)O)[C@@H](O)[C@H]1O [5'-Adenylic acid] | 99.5% and 92.5% | 90.4 | 84 | 87.2 | 87.1 | 89.3 | 99.6 | 93.9
C=C1CCC[C@]2(C)C[C@]3(O)OC(=O)C(C)=C3C[C@@H]12 [Atractylenolide III] | 105% and 101% | 99.3 | 101 | 102 | 102 | 99 | 94.9 | 106
COc1cc2c(cc1O)CC[C@@H]1[C@@H]2CC[C@]2(C)[C@@H](O)CC[C@@H]12 [2-Methoxyestradiol] | 14% and 27.1% | 29.9 | 10.4 | 10.9 | 7.93 | 2.27 | 6.68 | 13.6
COc1c(C)c(C(=O)c2ccc(N)c(C(=O)O)c2)n2ccccc12 | 106% and 97.6% | 101 | 102 | 110 | 105 | 108 | 97.6 | 106
Cc1cc(C)cc(Oc2ccc(CNC(=O)[C@H](C)N)cc2C)c1 | 85.9% and 95.5% | 93.9 | 86.5 | 87.8 | 78.1 | 94.3 | 75.5 | 83.3
CN1C(CCl)Nc2cc(Cl)c(S(N)(=O)=O)cc2S1(=O)=O (stereo unspecified) [Methyclothiazide] | 92.4% and 91.5% | 98.4 | 96.5 | 100 | 90 | 97.4 | 96.3 | 99
COc1ccc(CC(=O)O)cc1OC [Homoveratrumic acid] | 92% and 79.3% | 85.9 | 89.2 | 98.9 | 89.3 | 92.8 | 88.2 | 99
C[C@H](CC[C@@]1(O)O[C@H]2C[C@H]3[C@@H]4CC=C5C[C@@H](O[C@@H]6O[C@H](CO)[C@@H](O[C@@H]7O[C@@H](C)[C@H](O)[C@@H](O)[C@H]7O)[C@H](O)[C@H]6O[C@@H]6O[C@@H](C)[C@H](O)[C@@H](O)[C@H]6O)CC[C@]5(C)[C@H]4CC[C@]3(C)[C@H]2[C@@H]1C)CO[C@@H]1O[C@H](CO)[C@@H](O)[C@H](O)[C@H]1O [Protodioscin] | 0.86% and 0.6% | 3.02 | 0.64 | 0.77 | 0.49 | 0.55 | 0.74 | 0.5

SMILES | cell viability (K562; SRSF2 genotype: SRSF2 P95H/wt) | cell viability (K562; SRSF2 genotype: SRSF2 wt/wt) [%] | cell viability (MARIMO; SRSF2 genotype: SRSF2 P95H/wt) [%] | cell viability (MARIMO; SRSF2 genotype: SRSF2 wt/wt) [%] | cell viability (MOLM14; SRSF2 genotype: SRSF2 P95H/wt) [%] | cell viability (MOLM14; SRSF2 genotype: SRSF2 wt/wt) [%] | cell viability (OCI-AML2; SRSF2 genotype: P95H/wt) [%] | cell viability (OCI-AML2; SRSF2 genotype: wt/wt) [%]
COC(=O)[C@H](Cc1ccccc1)NC(=O)[C@@H](N)CC(=O)O [Aspartame] | 101% and 92.2% | 91.6 | 102 | 101 | 98.8 | 97.1 | 93.6 | 92.1
O=c1ccc2ccc(O)c(O)c2o1 [Daphnetin] | 79.5% and 82.3% | 83.5 | 75.2 | 89 | 84.4 | 93.2 | 81.4 | 86.2
NC(=O)c1cnc(N[C@@H]2CCCC[C@@H]2N)nc1Nc1cccc(-n2nccn2)c1 | 16.9% and 18.1% | 15.9 | 16 | 12.6 | 2.43 | 1.83 | 0.51 | 3.84
C=CC(=O)N1CCN(CCCn2c(=O)c(-c3c(Cl)c(OC)cc(OC)c3Cl)cc3cnc(NC)nc32)CC1 | 85.1% and 88.1% | 86.8 | 63.3 | 72.7 | 85.3 | 88.1 | 65.2 | 69.4
NC1(c2ccc(-c3nc4ccn5c(=O)[nH]nc5c4cc3-c3ccccc3)cc2)CCC1 [MK-2206 dihydrochloride] | 38.7% and 32.2% | 48.4 | 51.4 | 53.3 | 14.7 | 22.9 | 5.42 | 27.8
CCN(C(=O)c1c(O)c2c(Cl)cccc2n(C)c1=O)c1ccccc1 | 98.8% and 96.5% | 96.4 | 92.4 | 99.1 | 84.1 | 93.4 | 87.9 | 99.8
CC1CNC(=O)NC1=O (stereo unspecified) [Dihydrothymine] | 102% and 110% | 97.3 | 96.7 | 108 | 97.7 | 103 | 94 | 105
CCC(C)(C)c1ccc(CC(C)CN2C[C@@H](C)O[C@@H](C)C2)cc1 (stereo partly specified) [Amorolfine Hydrochloride] | 79.9% and 81.9% | 99.7 | 66.2 | 71.5 | 81.8 | 81.4 | 49.3 | 71.5
CC(C)=CCC[C@](C)(O)[C@H]1CC[C@]2(C)[C@@H]1[C@H](O)C[C@@H]1[C@@]3(C)CC[C@H](O[C@@H]4O[C@H](CO)[C@@H](O)[C@H](O)[C@H]4O[C@@H]4O[C@H](CO)[C@@H](O)[C@H](O)[C@H]4O)C(C)(C)[C@@H]3CC[C@]12C [20S-Ginsenoside Rg3] | 107% and 97.7% | 101 | 108 | 108 | 101 | 102 | 105 | 104
C[C@H]1[C@H](C)CC[C@]2(C(=O)O)CC[C@]3(C)C(=CC[C@@H]4[C@@]5(C)CCC(=O)C(C)(C)[C@@H]5CC[C@]43C)[C@H]12 [Ursonic acid] | 37.2% and 50.8% | 55.8 | 27.6 | 19 | 28.4 | 19.4 | 24.6 | 16.9
O=CC[C@@H](O)[C@H](O)[C@H](O)CO [2-Deoxy-D-glucose] | 104% and 94.5% | 99.2 | 101 | 107 | 102 | 101 | 91.3 | 108
COc1cc(O)c(C(=O)Nc2nc(C(=O)NCCN(C(C)C)C(C)C)cs2)cc1OC [Acotiamide hydrochloride] | 93.4% and 91.4% | 103 | 98 | 98.8 | 97 | 98.8 | 97.1 | 98.7
CC(=O)OC/C=C(/C)CCC=C(C)C [Neryl acetate] | 98.4% and 101% | 100 | 96.8 | 102 | 112 | 99.6 | 100 | 103
CC(C)n1cnc2c(NCCc3ccc(O)cc3)nc(-c3csc4ccccc34)nc21 [StemRegenin 1] | 50.9% and 50.1% | 56 | 84.6 | 92.4 | 64.5 | 89.6 | 86.8 | 83.5
CCCC(=O)Nc1ncnc2c1ncn2[C@@H]1O[C@@H]2COP(=O)(O)O[C@H]2[C@H]1OC(=O)CCC [Dibutyryl-cAMP (Bucladesine)] | 91.3% and 90.5% | 92.8 | 87.2 | 97.4 | 83.6 | 94.4 | 104 | 97.7
OC[C@H]1O[C@H](O[C@H]2O[C@H](CO)[C@@H](O)[C@H](O)[C@H]2O)[C@H](O)[C@@H](O)[C@@H]1O [D-(+)-Trehalose dihydrate] | 103% and 99.5% | 102 | 106 | 111 | 104 | 108 | 105 | 108
COc1cc(-c2cc(-c3cccc(O)c3)cnc2N)cc(OC)c1OC | 13.5% and 28.9% | 15.6 | 78.2 | 72.5 | 81.9 | 83 | 83.5 | 83.1
O=P(O)(O)Oc1cccc2ccccc12 [1-Naphthyl phosphate potassium salt] | 104% and 95% | 97.8 | 87.5 | 107 | 91.7 | 104 | 83.9 | 91.1
c1ccc(CNc2nc(NCc3ccccc3)c3ccccc3n2)cc1 | 17.4% and 10.9% | 12.4 | 0.92 | 11 | 0.16 | 0.16 | 0.21 | 0.19
CNC(=O)c1cccc(-c2ccc3c(N4CCOC[C@@H]4C)nc(N4CCOC[C@@H]4C)nc3n2)c1 [Vistusertib (AZD2014)] | 44.8% and 43.3% | 38.4 | 60.8 | 48.5 | 35.1 | 28.9 | 29.2 | 28.8
Cc1cc(C)nc(NS(=O)(=O)c2ccc(N)cc2)n1 [Sulfamethazine Sodium Salt] | 105% and 99.9% | 102 | 106 | 106 | 100 | 106 | 88.5 | 113
